Inconclusive results are not listed. Active and inactive are the calls of the source. Unless noted, the call rests on the fitted dose curve; in most records, active means well fitted curve in the direction sought with a large enough effect in the repeat runs; inconclusive means weak or mixed curves; inactive means no such curve, though single readings can be large; an effect the other way counts as inactive or inconclusive.
Assays:
[1] = molecular target: Aryl hydrocarbon receptor (Homo sapiens) (UniProt P35869); test: qHTS assay to identify small molecule that activate the aryl hydrocarbon receptor (AhR) signaling pathway (AID 743085);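 further: HG2L7.5c1 human HepG2 liver cells with stably integrated DRE-driven firefly reporter; series mostly up to about 70 µM; nearly all actives have a fitted effect of over 15% in size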
Summary of the method: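 Luminescence read-out: ONE-Glo reagent, 30 min at room temperature, in HG2L7.5c1 HepG2 reporter cells treated 24 h at 37C. Viability was measured beforehand by CellTiter-Fluor fluorescence after 30 min at 37C.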

[2] = molecular target: Peroxisome proliferator-activated receptor gamma (Homo sapiens) (UniProt P37231); test: qHTS assay to identify small molecule agonists of the peroxisome proliferator-activated receptor gamma (PPARg) signaling pathway (AID 743094; active means well fitted activation curve with a large enough effect in the signal ratio in the repeat runs, not every such curve was filed as active; the % refers to the signal ratio)
Summary of the method: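 Beta-lactamase FRET fluorescence was the read-out after a 1 h room-temperature substrate step, following 17 h compound treatment at 37C of HEK293H cells expressing a UAS-driven bla reporter responsive to PPARg.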

[3] = molecular target: Peroxisome proliferator-activated receptor gamma (Homo sapiens) (UniProt P37231); test: qHTS assay to identify small molecule antagonists of the peroxisome proliferator-activated receptor gamma (PPARg) signaling pathway (AID 743191; calls by dose curve; further: series mostly up to about 63 µM; nearly all actives have a fitted effect of over 30% in size)
Summary of the method: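 Beta-lactamase reporter under UAS control in HEK293H PPARg-bla cells; compound treatment 17 h at 37C. Read-out: fluorescence intensity after 1 h room-temperature incubation with LiveBLAzer B/G FRET substrate.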

[4] = qHTS assay to identify small molecule antagonists of the peroxisome proliferator-activated receptor gamma (PPARg) signaling pathway - cell viability counter screen (AID 743194); further: nearly all actives have a fitted effect of over 55% in size
Summary of the method: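 Viability was measured as CellTiter-Glo luminescence in GeneBLAzer PPARg UAS-bla HEK293H cells. These cells had been exposed 17 h at 37 C to compounds together with rosiglitazone at 50 nM final, with the beta-lactamase readout taken in the same wells.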

[5] = qHTS assay for small molecule agonists of the antioxidant response element (ARE) signaling pathway - cell viability counter screen (AID 743203; calls by dose curve; further: nearly all actives have a fitted effect of over 55% in size)
Summary of the method: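 HepG2 cells carrying ARE-driven beta-lactamase; 2,000 cells/well; 5 hrs plating; compound pinned from DMSO; 16 hrs 37C/5% CO2; CellTiter-Glo added; 30 min RT; luminescence.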

[6] = qHTS assay for small molecule activators of the heat shock response signaling pathway - cell viability counter screen (AID 743209); further: nearly all actives have a fitted effect of over 50% in size
Summary of the method: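 Luminescence from CellTiter-Glo, added after the beta-lactamase FRET read, gave the viability signal. Cells were HSE-bla HeLa treated with DMSO-dissolved compounds for 5 h at 37 C following overnight plating.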

[7] = qHTS assay for small molecule activators of the heat shock response signaling pathway (AID 743210; active means well fitted activation curve with a large enough effect in the signal ratio in the repeat runs, with a control signal flat, not every such curve was filed as active; the % refers to the signal ratio;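 further: HeLa cells with beta-lactamase reporter driven by heat shock elements; series mostly up to about 63 µM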)
Summary of the method: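 In HSE-bla HeLa cells, 5 h compound incubation (37 C) precedes addition of LiveBLAzer B/G substrate; after 2.5 h at room temperature, fluorescence intensity indicates reporter induction.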

[8] = qHTS assay to identify small molecule agonists of the peroxisome proliferator-activated receptor delta (PPARd) signaling pathway - cell viability counter screen (AID 743211); further: nearly all actives have a fitted effect of over 55% in size
Summary of the method: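 Read-out: CellTiter-Glo luminescence, 30 min RT, measured in the same wells as the beta-lactamase reporter. Cells: GeneBLAzer PPAR delta UAS-bla HEK293H, 3000 cells/well, compound exposure 17 h at 37C.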

[9] = qHTS assay to identify small molecule that activate the aryl hydrocarbon receptor (AhR) signaling pathway - cell viability counter screen (AID 743086);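 further: HepG2 liver cells carrying the AhR DRE luciferase reporter; series mostly up to about 70 µM; nearly all actives have a fitted effect of over 45% in size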
Summary of the method: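 Cytotoxicity counter screen: CellTiter-Fluor signal (30 min, 37 C) in 4000 HepG2 cells/well carrying the DRE-luciferase reporter, following 24 h compound exposure at 37 C.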

[10] = qHTS assay for small molecule agonists of the antioxidant response element (ARE) signaling pathway (AID 743202; active means well fitted activation curve with a large enough effect in the signal ratio in the repeat runs, not every such curve was filed as active; the % refers to the signal ratio)
Summary of the method: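 An ARE-responsive beta-lactamase gene stably integrated in HepG2 cells serves as reporter. After 5 h plating and 16 h compound incubation at 37 C, fluorescence of the B/G FRET substrate was measured.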

Measured: Potency

Peroxisome proliferator-activated receptor gamma (Homo sapiens), sequence (P37231 whole entry, looked up): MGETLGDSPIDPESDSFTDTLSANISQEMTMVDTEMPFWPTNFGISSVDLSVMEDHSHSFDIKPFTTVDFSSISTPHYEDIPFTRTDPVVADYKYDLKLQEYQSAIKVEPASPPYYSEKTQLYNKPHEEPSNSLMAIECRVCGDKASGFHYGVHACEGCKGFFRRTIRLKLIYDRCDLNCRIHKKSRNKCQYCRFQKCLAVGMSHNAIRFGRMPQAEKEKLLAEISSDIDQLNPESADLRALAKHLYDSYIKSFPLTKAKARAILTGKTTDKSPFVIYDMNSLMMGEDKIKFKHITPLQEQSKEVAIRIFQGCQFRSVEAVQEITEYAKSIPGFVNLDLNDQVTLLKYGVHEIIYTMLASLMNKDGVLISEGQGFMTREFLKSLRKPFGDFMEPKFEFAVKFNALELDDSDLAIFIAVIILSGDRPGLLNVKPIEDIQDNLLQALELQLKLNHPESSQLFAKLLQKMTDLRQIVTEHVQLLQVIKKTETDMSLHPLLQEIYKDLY
Aryl hydrocarbon receptor (Homo sapiens), sequence (P35869 whole entry, looked up): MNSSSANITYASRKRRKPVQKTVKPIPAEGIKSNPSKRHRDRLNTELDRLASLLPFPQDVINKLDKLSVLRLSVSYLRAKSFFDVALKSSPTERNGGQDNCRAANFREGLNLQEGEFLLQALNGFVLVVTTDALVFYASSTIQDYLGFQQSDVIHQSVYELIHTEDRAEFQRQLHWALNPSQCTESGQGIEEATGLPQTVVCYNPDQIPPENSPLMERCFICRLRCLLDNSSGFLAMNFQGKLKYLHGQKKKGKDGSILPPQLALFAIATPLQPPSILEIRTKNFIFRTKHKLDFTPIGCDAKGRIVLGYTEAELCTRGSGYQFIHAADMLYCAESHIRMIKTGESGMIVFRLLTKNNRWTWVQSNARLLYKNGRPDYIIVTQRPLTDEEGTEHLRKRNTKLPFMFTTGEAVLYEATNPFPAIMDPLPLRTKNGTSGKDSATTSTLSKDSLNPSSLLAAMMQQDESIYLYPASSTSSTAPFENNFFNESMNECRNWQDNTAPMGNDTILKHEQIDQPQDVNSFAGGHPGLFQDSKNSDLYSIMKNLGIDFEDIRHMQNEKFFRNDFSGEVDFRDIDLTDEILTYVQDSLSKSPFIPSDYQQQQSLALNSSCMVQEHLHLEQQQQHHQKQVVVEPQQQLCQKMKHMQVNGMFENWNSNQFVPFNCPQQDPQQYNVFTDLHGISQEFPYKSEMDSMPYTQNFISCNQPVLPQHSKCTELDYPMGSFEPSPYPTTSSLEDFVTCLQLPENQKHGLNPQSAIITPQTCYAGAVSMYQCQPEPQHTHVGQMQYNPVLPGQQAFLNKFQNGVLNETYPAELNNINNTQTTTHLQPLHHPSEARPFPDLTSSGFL

O=C(c1ccccc1)C1(O)CCCCC1
not listed: [9] | [10]
inactive: all other assays above

CCCC[N+](C)(CCCC)CCCC
not listed: [1] | [6] | [7]
inactive: all other assays above

NC(=O)Cc1cccc2ccccc12
not listed: [9] | [10]
inactive: all other assays above

COc1cc(-c2ccc(=O)[nH]n2)ccc1OC(F)F
not listed: [1] | [3]
inactive: all other assays above

OCCc1ccccn1
not listed: [1] | [3]
inactive: all other assays above

CCN1C=CN(C)C1C (configuration not stated)
not listed: [1] | [3]
inactive: all other assays above

NC(=O)N[C@@H](CCC(=O)O)C(=O)O
inactive: [9] | [4] | [10] | [5] | [8]

CCCCCCCCN1CCCC1=O
not listed: [1] | [10]
inactive: all other assays above

COC(=O)C1=C(C)NC(C)=C(C(=O)OC(C)C)C1c1cccc2nonc12 (configuration not stated)
not listed: [1] | [4] | [6]
inactive: all other assays above

Reference: PubChem BioAssay (Tox21)
